Bioassay records: PubChem BioAssay, Broad Institute
This is a sample that favours compounds with a hit; in the whole collection about 3.4% have one here.
HSF1 inhib: HSF1 inhibitors in luciferase reporter cells, primary screen, cell-based, NIH3T3, luminescence | 0.77% of 300,000 active | activity change, negative = inhibition, % at 7.5 µM (by protocol) | AID 2098, 2009 | NIH3T3-HGL HSE-luciferase, MG132-induced, luminescence 8 h; stronger effect = lower value;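 active = more than half of replicate wells show activity change below -50%, luminescence cut by over half; inconclusive = some wells, but at most half, below -50%; inactive = no replicate well below -50%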;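 note: luciferase reports HSF-1 transcriptional activity via heat shock element; 0% = median of DMSO wells and -100% = zero luminescence signal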
HSF-1 act: HSF-1 activators, primary screen, NIH3T3-HGL cells, MG132 stress, luminescence, single point; AID 504408, 2011; activation, % at 9 µM; NIH3T3-HGL HSF-1 luciferase reporter, 8 h; 100% = twice DMSO control signal; 1.7% of 300,000 active;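 active = mean replicate activation of at least 50% with a set share of replicates each reaching 50%; inconclusive = only one of those two conditions met; inactive = mean below 50% and too few replicates reaching it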;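 note: 0% = median of the neutral control wells and 100% = twice that signal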
Vif imaging: HIV Vif self-association inhibitors, primary screen, imaging, HEK293T, single point | HEK293T cells, Vif self-association by quenched fluorescence, 24 h | inhibition, % at 7.49 µM | 0.35% of 340,000 active; in the data active = inhibition above about 50%, passing the limit was not always enough; inconclusive = no clear call, values can overlap the other calls; inactive = below about 31%
esBAF inh: Bmi1 luciferase reporter increase in mESCs, primary screen, esBAF inhibitor project, mouse ES cells, Bmi1 luciferase knock-in, single point; 2% of 350,000 active; reporter increase, % at 12.5 µM; 24 h; 100% = twice the neutral-well signal; in the data active = activation above about 40%; inconclusive = no clear call, values can overlap the other calls;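 note: 0% = median of the plate's neutral control wells and 100% = double that signal; a rise in the Bmi1 reporter signal indicates esBAF inhibition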
The depositor's hits bear a star; ? = inconclusive; · = no result shown.

SMILES	HSF1 inhib	HSF-1 act	Vif imaging	esBAF inh
Cc1ccccc1Cn1cc(S(=O)(=O)c2ccc(C(C)C)cc2)c(=O)c2cc3c(cc21)OCO3	57	78*	·	15
COc1cc2c(cc1OC)C(c1cccs1)N(C(=O)c1ccncc1)CC2 (centres undefined)	-1	-18	-2	·
C[C@@H]1CN([C@H](C)CO)S(=O)(=O)c2ccc(C#CCN(C)C)cc2O[C@H]1CN(C)Cc1ccc(F)cc1	·	·	·	-4
O=C(CCn1cnc2ccccc21)N/N=C/c1ccc(O)cc1	-4	12	1	-3
O=C(/C=C/c1ccco1)NCCCN1CCOCC1	0	17	6	·
O=C(O)CC1SC(=Nc2ccccc2)N(c2ccccc2)C1=O (centres undefined)	-3	-15	0	-13
COc1ccc(S(=O)(=O)NCC(c2cccnc2)N2CCN(C)CC2)cc1C (centres undefined)	-6	-9	·	-5
COc1cc(C(=S)N2CCCC2)ccc1OCc1ccc(C)cc1	45	46	5	47*
O=c1c2cccnc2[nH]c(=S)n1CCCN1CCN(c2ccc(F)cc2)CC1	6	26	1	2
Cc1cc2c(cc1C)CN(c1ccccc1)C2	26	56*	7	48*
CCNC(=O)C[C@H]1C=C[C@H](NC(=O)NC2CCCCC2)[C@H](CO)O1	·	·	·	2
Fc1ccc(NC(=S)Nc2ccc3nccnc3c2)cc1	16	39	-14	·
COc1ccc(CCC(=O)Nc2ccc(-c3noc(-c4ccc(OC)c(OC)c4)n3)cc2)cc1	-14	5	36	43*
COc1ccc(/C(N)=N/OC(=O)c2ccco2)cc1	-22	-10	4	-35
CC(=O)Nc1ccc(OC/C=C(\C)Cl)cc1	8	8	0	55*
C[C@@H]1CCCCO[C@@H](CN(C)C(=O)c2ccccc2)[C@H](C)CN([C@@H](C)CO)C(=O)c2cc(NC(=O)NC3CCCCC3)ccc2O1	·	·	·	-3
CC=Cc1ccc2n(c1=O)C[C@@H]1[C@@H](CO)[C@H](C(=O)N(C)C)N(CC3CC3)[C@H]21 (mixture of isomers)	·	·	·	-5
O=C(c1ccc2c(Cl)c3c(nc2c1)CCCC3)N1CCN(c2ccc(F)cc2)CC1	56	72*	4	3
c1cc(-c2cccs2)nc(-c2cccs2)c1	11	21	·	·
S=c1[nH]c(-c2ccccc2)cn1/N=C/c1ccccc1Br	20	64*	-1	24
O=C(Nc1cccc(-c2ccc(N3CCOCC3)nn2)c1)c1cccc(Cl)c1	·	·	0	71*
Oc1csc(Cc2nc(-c3ccc4ccccc4c3)cs2)n1	-2	20	-17	69*
O=C(Nc1ccccn1)Nc1cccs1	21	11	1	55*
COc1cc2ccccc2cc1C(=O)Nc1cc(C)ccn1	18	31	-5	55*
CCOC(=O)c1c(C)[nH]c(-c2csc(C)n2)c1C	2	4	-3	·
SMILES	HSF1 inhib	HSF-1 act	Vif imaging	esBAF inh
O=C(Nc1ccc([N+](=O)[O-])cc1)Nc1ccc2c(c1)OCCO2	31	64*	2	·
COc1ccc(-c2cc(C(=O)Nc3ccccc3F)on2)cc1	35	54*	11	·
COc1ccc(NC(=O)C(NCC(C)C)c2ccccc2)cc1Cl (centres undefined)	30	71*	-2	-5
COc1cc(-c2noc(-c3cccs3)n2)cc(OC)c1OC	13	16	-5	24
COc1ccc(C(=O)/C=C2/C(=O)Nc3ccccc32)cc1	-2	-14	6	-15
COc1ccc(NC(=O)CN(C)S(=O)(=O)c2cccs2)cc1	6	31	4	49*
Cc1ccnc(Nc2nc(-c3ccc(O)cc3)cs2)c1	20	22	-7	50*
COCCNC(=O)C[C@@H]1CC[C@@H]2[C@@H](COc3ccc(NC(=O)Cc4ccccc4)cc3C(=O)N2C)O1	·	·	·	-1
O=C(O)c1ccc(N=Nc2c(O)[nH]c3cc(Cl)ccc23)cc1	6	-3	-1	·
CCCNC(=O)[C@H]1[C@H](CO)[C@H]2Cn3c(ccc(-c4ccccc4F)c3=O)[C@H]2N1C(=O)CC	·	·	·	2
C=CCn1c(SCC#N)nc2ccccc2c1=O	10	53*	-11	2
COc1ccc(C(=O)Cn2nnc(-c3ccccc3-n3cnnn3)n2)cc1	-2	6	5	-1
C[C@@H]1CN([C@@H](C)CO)C(=O)Cc2cc(NS(=O)(=O)c3ccc(F)cc3)ccc2O[C@H]1CN(C)S(=O)(=O)c1ccc(F)cc1	·	·	·	7
O=C(/C=C/c1ccco1)NC(=S)Nc1ccccn1	27	58*	8	46*
Clc1ccc(-c2nc(Cc3ccccc3Cl)no2)cc1	2	9	-4	32
Cc1ccc2c(c1)N=C(c1ccccc1)CC(C(Cl)Cl)=N2	43	61*	-4	-39
COCC#Cc1cnc2c(c1)C(=O)N([C@H](C)CO)C[C@@H](C)[C@H](CN(C)Cc1ccccc1F)O2	·	·	·	-3
COc1cc(/C=C(/C#N)C(=O)NC(C)c2ccccc2)cc(OC)c1O (centres undefined)	3	7	54*	9
COc1cccc(CNc2cccc3cccnc23)c1O	37	76*	-3	4
O=C(N/N=C/c1c[nH]c2ccccc12)c1[nH]c2ccc(Br)cc2c1-c1ccccc1	-21	-38	-1	·
Cc1csc(NC(=O)c2cc(C)oc2C)n1	12	24	-6	63*
O=C(C[C@H]1CC[C@@H]2[C@H](COC[C@H](O)CN2Cc2ccc3c(c2)OCO3)O1)N1CCCCC1	·	·	·	-1
CCOc1ccc(Nc2oc(-c3ccc(Cl)cc3)nc2C#N)cc1	12	22	3	67*
O=C(CCn1cnc2ccccc21)N/N=C/c1ccccc1O	0	3	-13	52*
Cc1ccc(COc2ccccc2C(=S)N2CCCC2)cc1	17	9	45	55*
CCOC(=O)c1sc(NC(=O)Nc2ccc(Cl)cc2)nc1C	31	45	-5	61*
COc1ccc(NC(=O)N2C[C@@H]3[C@H](c4ccccc42)[C@@H](CO)N3C(=O)C2CCCCC2)cc1	·	·	·	0
C[C@@H]1CN([C@@H](C)CO)C(=O)c2cccc(NC(=O)Nc3ccccc3)c2O[C@H]1CN(C)C(=O)Nc1ccc2c(c1)OCO2	·	·	·	61*
COc1cccc(C(=O)N2C[C@H]3[C@@H](c4ccccc42)[C@H](CO)N3Cc2ccccc2Cl)c1	·	·	·	3
